Screening results as filed in PubChem BioAssay.
hcDAF-12 act – activates DAF-12 receptor from parasite H. contortus. HEK293 hcDAF-12 lit1-tk-luc reporter, luminescence; 0% DMSO, 100% Δ7-dafachronic acid. activation, % at 6.8 µM. hit rate 1.4% among 370,000. AID 652067;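 active = activation above the mean of all tested compounds plus 3 SD, cut at about 5.5% in these data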;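 also: 100% = response to 3 µM Δ7-dafachronic acid high control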
ssDAF-12 act – S. stercoralis DAF-12 activation, primary screen. HEK293 ssDAF-12/GRIP1 lit1-tk-luc reporter, luminescence; % of 3 µM dafachronic acid response. activation, % at 6.8 µM. hit rate 1% among 370,000. AID 652126;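 active = activation above the mean over all tested compounds plus 3 SD, cut at about 0.9% in these data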;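 also: 0% = DMSO-only wells and 100% = 3 µM delta7-dafachronic acid wells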
hgDAF-12 ag – hgDAF-12 agonism, primary luciferase screen. activation, % at 6.8 µM. hit rate 1.8% among 370,000. AID 687014. HEK293 GAL4-hgDAF12 UAS-luciferase reporter, agonist luminescence; normalized to butyrate control;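 active = activation above a cutoff set at the mean of all screened compounds plus 3 SD, cut at about 10% in these data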;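 also: 0% = DMSO wells and 100% = sodium butyrate wells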
DAX1 inh-1 – NR0B1 (DAX1) inhibition | P51843 | HEK293 Gal4-DAX1 luciferase reporter, luminescence | inhibition, % at 6.75 µM | hit rate 0.99% among 340,000;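 active = inhibition above the mean over all tested compounds plus 3 SD, cut at about 4.2% in these data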;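 also: 0% = DAX1-transfected cells with DMSO and 100% = empty-vector control cells with DMSO; inhibition shows as a rise in luminescence from relieved DAX1 repression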
Target sequence (P51843 207-470 limits assumed): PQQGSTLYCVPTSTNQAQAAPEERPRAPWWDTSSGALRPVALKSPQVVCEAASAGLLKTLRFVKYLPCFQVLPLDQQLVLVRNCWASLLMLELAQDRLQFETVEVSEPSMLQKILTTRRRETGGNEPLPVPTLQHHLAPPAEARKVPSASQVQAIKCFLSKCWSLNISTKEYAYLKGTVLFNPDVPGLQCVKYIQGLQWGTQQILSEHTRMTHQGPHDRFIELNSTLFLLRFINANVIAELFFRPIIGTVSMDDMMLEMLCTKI
DAX1 inh-2 – blocks DAX1 repression of SF-1 activated StAR promoter; inhibition, % at 6.8 µM; HEK293T StAR-luciferase reporter, SF-1/DAX-1 repression relief; hit rate 1.1% among 370,000;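 active = inhibition above the mean over all tested compounds plus 3 SD, cut at about 3.6% in these data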;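 also: 0% = DAX-1 cells with DMSO and 100% = cells lacking DAX-1 with DMSO; higher inhibition means more luminescence from relief of DAX-1 repression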
AHR activator – activators of human aryl hydrocarbon receptor; P35869; AHR-responsive luciferase reporter cells, luminescence; activation, % at 5 µM; hit rate 2.5% among 320,000; AID 2796; in the data active = activation above about 47%;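 also: 0% = vehicle wells and 100% = reference agonist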
Active calls of the source: *; . = not tested or not shown. An excerpt weighted towards active compounds, which were near 5.7% of everything screened.

SMILES | hcDAF-12 act | ssDAF-12 act | hgDAF-12 ag | DAX1 inh-1 | DAX1 inh-2 | AHR activator
O=c1[nH]c(/C=C/c2ccc(Br)cc2)nc2ccccc12 | 1 | -1 | 6 | 3 | 1 | -3
COC(=O)c1ccc(CNC(=O)Cn2nnnc2CN(C)C(C)C)cc1 | 0 | -1 | 0 | -1 | 0 | 56*
O=C(Nc1cccs1)Nc1ccccc1Br | 1 | -1 | 1 | 0 | -1 | 57*
CS(=O)(=O)N(CC(=O)N1CCCC1)Cc1ccc(Cl)c(Cl)c1 | -1 | -2 | -1 | 0 | -1 | -3
CN(C)/C=N/S(=O)(=O)c1ccc(Cl)cc1 | -1 | -1 | -2 | 4.4* | 0 | 0
CCOC1=C2CN(S(=O)(=O)c3ccc(C)cc3)[C@H](c3ccccc3)C[C@H]2[C@H]2C(=O)N(c3ccccc3)C(=O)[C@H]2C1 | 0 | -1 | -1 | . | 4.0* | .
Cc1ccc(OCC(O)CN2C(=O)NC(C)(C)C2=O)cc1C (configuration not stated) | 0 | -1 | 11* | -1 | -1 | 6
O=C(Nc1ccccc1C(F)(F)F)c1cc(-c2ccccc2O)on1 | 0 | 0 | 12* | 2 | 2 | -1
O=C(C1=C(O)C(=O)N(CCN2CCOCC2)C1c1cccc(O)c1)c1cc2ccccc2o1 (configuration not stated) | -2 | 0 | 0 | 0 | -1 | .
O=C(CSc1nc(=O)n2ccccc2n1)NCCc1ccccc1 | 0 | 0 | 0 | 0 | 3.9* | 9
C=CCSc1nncn1/N=C/c1ccc(OC)cc1 | 3 | 1 | 11* | 4.9* | 3 | 58*
COc1cc2ccc(=O)oc2cc1OCC(O)C(C)(C)O (configuration not stated) | -1 | -2 | 1 | 3 | 0 | 0
Clc1ccc(C2Nc3ccccc3-n3cccc32)cc1 (configuration not stated) | 5 | 1.1* | 3 | 1 | -1 | 27
CC(C)(C)OC(=O)N1CCC[C@@H]1C(=O)N1CCC[C@@H]1C(=O)NCc1ccccc1 | -2 | -1 | -1 | . | -1 | .
O=C(NNC1=C(C(=O)C(F)(F)F)CCC1)c1cccnc1 | 0 | 0 | 3 | 3 | 3 | 21
c1ccc(-c2cnn3c(-c4ccccc4)c(-c4ccccc4)nc3n2)cc1 | 0 | -1 | -1 | 0 | 0 | .
Nc1ccc(-c2nc3cc(N)ccc3o2)cc1 | 4 | -1 | 11* | 1 | 2 | 4
Cc1cc(C)n(C(=O)Cn2nc(C)c(Br)c2C)n1 | 0 | -1 | 0 | 0 | 0 | -1
CN(C)c1ccc(-c2csc(C(O)c3cccc(Cl)c3)n2)cc1 (configuration not stated) | -2 | -1 | 2 | . | -2 | .
COc1ccc(OC)c(Nc2nc(-c3sc(N)nc3C)cs2)c1 | -1 | -2 | 0 | -2 | 0 | 46
CCCCC(CC)CNC(=O)C(Cc1ccccc1)NS(=O)(=O)c1ccc2c(c1)CCC(=O)N2 (configuration not stated) | -1 | -2 | 0 | -1 | -1 | 1
C/C(=N\NC(=O)c1ccccc1F)c1ccc2c(c1)Nc1ccccc1S2 | 0 | -1 | 11* | 0 | 1 | -5
Cc1noc(N)c1C(=O)Nc1ccc(C(C)(C)C)cc1 | 1 | 0 | 13* | 3 | 2 | 22
CCNC(=O)N(C)[C@H]1C[C@@H](c2ccccc2)N(C(C)=O)C[C@H]1CO | 2 | 0 | 0 | . | 1 | .
O=C(NCc1cccnc1)c1cccc(Cl)c1 | 1 | -1 | -1 | 0 | -1 | 4
SMILES | hcDAF-12 act | ssDAF-12 act | hgDAF-12 ag | DAX1 inh-1 | DAX1 inh-2 | AHR activator
CC1=NN(c2ccccc2)C(=O)C1N=Nc1ccc(N)cc1 (configuration not stated) | 1 | -1 | 0 | -4 | -3 | 49*
O=C(COC(=O)c1c(F)cccc1Cl)NC1CCCCC1 | 2 | 1.0* | 6 | 1 | 2 | .
COC(=O)C[C@@H]1C[C@@H]2c3cc(NS(=O)(=O)c4ccccc4)ccc3O[C@@H]2[C@@H](CO)O1 | 0 | -2 | 13* | 1 | 1 | .
COc1ccc(CCNC(=O)CSc2nc3[nH]ncc3c(=O)n2-c2ccc(C)c(Cl)c2)cc1OC | 2 | 1.8* | 0 | 1 | -3 | .
Cc1cc(C)c(C(=O)COC(=O)c2cc([N+](=O)[O-])ccc2NCCO)cc1C | 1 | -1 | -4 | -2 | -1 | 3
COC(=O)C(C)Oc1ccc(Oc2nc(Cl)ccc2Cl)cc1 (configuration not stated) | -1 | -2 | 2 | 1 | 0 | 2
O=C(Nc1nc(-c2ccc(Cl)s2)cs1)c1ccco1 | 1 | -1 | 12* | 3 | 1 | 1
O=C1C(Cl)=C(NCCc2ccccc2)C(=O)N1CCc1ccccc1 | -1 | -1 | 2 | 1 | 0 | 35
Cc1ccc(Nc2n[nH]c(=S)s2)cc1 | 2 | 0 | 6 | 2 | 1 | .
Cc1ccc(NC(=O)c2ccco2)c(NC(=O)c2cccs2)c1 | 0 | -2 | -1 | 0 | 0 | 1
O=C(N/N=C/c1cnc(N2CCCCC2)s1)c1ccc(Cl)cc1 | 0 | -2 | 6 | 0 | 0 | 5
C[C@H]1C(C(=O)N(C)C2CCCCC2)=Cc2c(n(-c3ccc(F)cc3)c(=O)n2CCCOc2ccccc2)C=C1c1ccccc1 | -2 | 0 | 1 | . | 1 | .
CCCCc1nc2cc(C(=O)NCc3cc(C)n(C)n3)ccc2o1 | 6.2* | -1 | 4 | 1 | 0 | 6
COC(=O)c1[nH]c2ccc(C)cc2c1NC(=O)CN1CCCc2ccccc21 | 0 | -1 | -2 | -1 | 0 | 57*
CC(=O)Nc1ccc(S(=O)(=O)Nc2ccc3c(c2)OCO3)cc1 | -1 | -1 | -1 | -1 | 0 | -1
O=C(NNC(=O)c1cc2cc(Br)ccc2oc1=O)c1ccc(O)cc1 | 1 | 2.5* | -2 | 0 | 0 | 3
CCN(CC)c1cc2c(c3c1ccn3C)C1CCC2O1 (configuration not stated) | -2 | 0.9* | -2 | . | 0 | .
Cc1c(C(=O)N2CCc3ccccc3C2)oc2ccccc12 | 3 | 0 | 7 | 0 | 3 | 59*
CC(C)C1N(C(=O)N2CCOCC2)CCN1S(=O)(=O)c1ccccc1 (configuration not stated) | 1 | -1 | 3 | 2 | 0 | -1
Cc1cccnc1NC(=S)Nc1ccc(Br)cc1Cl | 3 | 0 | 12* | 6.7* | 4 | 19
COc1ccc(-c2oc(=O)c3cc(OC)c(OC)cc3c2/C=C/c2cccc([N+](=O)[O-])c2)cc1 | 0 | -1 | -3 | 0 | 0 | 1
O=C(N/N=C/c1c(Cl)cccc1Cl)c1cccc(F)c1 | . | . | . | 0 | . | 2
N=C1/C(=C\c2ccc(-c3cccc(C(=O)O)c3)o2)C(=O)N=C2SC=C(c3ccccc3)N12 | 3 | 1 | 5 | 2 | 0 | 14
CCCCNc1c(-c2cccc(SC3CCCCC3)c2)nc2ccc(Cl)cn12 | 1 | -1 | 1 | 0 | 0 | 9
COc1ccc(C2CC(c3ccc(Cl)cc3Cl)Nc3nc(N)nn32)cc1 (configuration not stated) | 1 | -1 | 1 | 2 | 1 | 4
COc1ccc(NC(=O)c2[nH]c(C)c(C(C)=O)c2C)cc1S(=O)(=O)N1CCOCC1 | 1 | -1 | 3 | 2 | 0 | 12
